The list is not random: actives were taken first. Their share in the collection is about 6.9%.
Cy5 interf NS3h: enhances or quenches Cy5 fluorescence in NS3h assay | 16,000 tested, 6% active | Cy5-dT15 DNA with NS3h, fluorescence interference; actives lie on both sides; signal over control mean, under 1 quenches | fluorescence interference ratio at 100 µM;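 active means compound fluorescence over control fluorescence at most 0.8, a quencher, or at least a set upper limit, an enhancer; inactive means ratio between 0.8 and the set upper limit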
HCV NS3h FP: hepatitis C NS3 helicase inhibition, primary screen; 16,000 tested, 1.6% active; AID 687043; inhibition, % at 100 µM; NS3h Cy5-dT15 DNA binding, fluorescence polarization;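 active means inhibition above the average over every tested compound plus 3 SD, cut at about 40% in these data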
HCV NS3h conf: hepatitis C NS3 helicase inhibition, confirmation | shares compounds with HCV NS3h FP | NS3h binding to Cy5-dT15 DNA, fluorescence polarization | inhibition, % at 100 µM | 240 tested, 20% active | AID 720485;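 active means percent inhibition of 50% or more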
SSB FP counter: disrupts E. coli SSB binding to DNA in counter-screen; inhibition, % at 100 µM; AID 720486; shares compounds with HCV NS3h FP; 240 tested, 40% active; E. coli SSB binding Cy5-dT15, fluorescence polarization;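 active means inhibition of at least 50%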;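 further: displacers lower Cy5 polarization so higher inhibition means more SSB displaced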
Target sequence (P0AGE0 whole entry, looked up): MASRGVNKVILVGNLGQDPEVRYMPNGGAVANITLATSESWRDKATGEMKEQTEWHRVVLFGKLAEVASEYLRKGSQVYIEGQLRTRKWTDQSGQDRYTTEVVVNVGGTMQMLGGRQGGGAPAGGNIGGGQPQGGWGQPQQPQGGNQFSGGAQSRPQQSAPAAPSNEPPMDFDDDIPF
Cy5 SSB fluor CB: counter-screen for HCV NS3 helicase inhibitors: fluorescence interference; shares compounds with HCV NS3h FP; Cy5-dT15/E. coli SSB fluorescence interference; actives lie on both sides; fluorescence interference ratio at 100 µM; 240 tested, 8% active;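 active means fluorescence interference ratio at or above 1.2, signal boosting, or at or below 0.8, signal quenching; inactive means ratio between 0.8 and 1.2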
Cy5 interf conf: confirmation counter-screen for HCV NS3 helicase inhibitors: fluorescence interference | shares compounds with HCV NS3h FP | Cy5-dT15 DNA/NS3h fluorescence interference counterscreen | fluorescence interference ratio at 100 µM, hits read low | 240 tested, 44% active | AID 720489;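 active means fluorescence interference ratio at or below 0.8 quencher or at or above a set limitenhancer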
Of the large screens only hits and unclear results are named; the others gave an inactive call (follow-up assays come after a bar, where shown).

COc1ccc(-c2cn3cccc(C)c3n2)cc1Br	none
O=C1CC(Nc2ccc(F)cc2)C(=O)N1c1ccc(N2CCOCC2)cc1 (stereo unspecified)	none
CC(NC(=O)CSc1nnc(N)s1)c1ccccc1 (stereo unspecified)	none
CCN(CC)CCN1C(=O)c2ccccc2NC1c1cccc(F)c1 (stereo unspecified)	HCV NS3h FP 41.3 | HCV NS3h conf inactive | SSB FP counter inactive | Cy5 SSB fluor CB inactive | Cy5 interf conf inactive
CN1C(=O)/C(=C2/C(=O)N(CC(N)=O)c3ccccc32)SC1=S	none
O=C(NC(=S)Nc1ccc2oc(-c3cc(I)ccc3Cl)nc2c1)c1ccco1	none
C=CCOc1c(Br)cc(/C=C2\C(=O)NC(=O)N(c3ccc(Cl)cc3)C2=O)cc1OC	none
C=CCN1C(=O)NC(=O)/C(=C\c2ccccc2OCc2ccc([N+](=O)[O-])cc2)C1=O	Cy5 interf NS3h 0.49, HCV NS3h FP 58 | HCV NS3h conf inactive | SSB FP counter inactive | Cy5 SSB fluor CB inactive | Cy5 interf conf 0.66
O=C(Nc1nc(-c2ccc(Cl)cc2)cs1)c1cccs1	none | HCV NS3h conf inactive | SSB FP counter inactive | Cy5 SSB fluor CB inactive | Cy5 interf conf 0.768
O=C1/C(=C/c2ccc(-c3ccc([N+](=O)[O-])cc3)o2)SC(=S)N1Cc1ccccc1	none
Cc1cc(OCC(=O)Nc2ccc(NC(=O)c3ccccc3)c(Br)c2)cc(C)c1Cl	none
COc1ccccc1N1C(=O)NC(=O)/C(=C\c2ccc(O)c(O)c2)C1=O	HCV NS3h FP 44 | HCV NS3h conf inactive | SSB FP counter inactive | Cy5 SSB fluor CB inactive | Cy5 interf conf inactive
O=C1CSC(=Nc2ccc(O)cc2)N1	none
COc1ccc(C(=O)/C=C/Nc2ccccc2NS(=O)(=O)c2ccc([N+](=O)[O-])cc2)cc1OC	none
O=C(O)c1ccccc1C(=O)c1ccc(Cl)c(N2C(=O)c3ccccc3C2=O)c1	none
COc1c(Cl)cc(C(=O)Nc2c(C)cccc2C)cc1Cl	none
COc1ccc(C(=O)CC(Sc2ccccc2NC(C)=O)c2cccc(Br)c2)cc1 (stereo unspecified)	none
O=C(CN(c1ccccc1)S(=O)(=O)c1ccccc1[N+](=O)[O-])Nc1cccc(Cl)c1	none
O=C1N=c2ccc([N+](=O)[O-])cc2=C1c1sc(NS(=O)(=O)c2ccccc2)nc1O	HCV NS3h FP 41.1 | HCV NS3h conf inactive | SSB FP counter 101.2 | Cy5 SSB fluor CB inactive | Cy5 interf conf 0.747
COc1cc(C=C2C(=O)NC(=O)NC2=O)cc(I)c1OCc1ccc([N+](=O)[O-])cc1	Cy5 interf NS3h 0.476, HCV NS3h FP 53.8 | HCV NS3h conf inactive | SSB FP counter inactive | Cy5 SSB fluor CB inactive | Cy5 interf conf 0.59
CN(C)c1ccc(NC2=NS(=O)(=O)c3ccccc32)cc1	none

From PubChem BioAssay
